{"source": "PubChem BioAssay AID2058", "about": "(Sanford-Burnham Center for Chemical Genomics, 2009)", "note": "In all, about 290,000 compounds went through this assay and about 150 (0.052%) were called active. This excerpt belongs to a sample that is enriched for actives. Measured potencies and affinities stand elsewhere. A number with no mark means an inactive call.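 Rule for the calls: active = inhibition of at least 50% with at least 30 cells and total cytoplasm GFP at most 10,000,000; inconclusive = under 30 cells or total GFP of 10,000,000 plus; inactive = the rest.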"}
{"biological_target": "G-protein coupled receptor 35 (Homo sapiens) (UniProt Q9HC97)", "sequence (Q9HC97 whole entry, looked up)": "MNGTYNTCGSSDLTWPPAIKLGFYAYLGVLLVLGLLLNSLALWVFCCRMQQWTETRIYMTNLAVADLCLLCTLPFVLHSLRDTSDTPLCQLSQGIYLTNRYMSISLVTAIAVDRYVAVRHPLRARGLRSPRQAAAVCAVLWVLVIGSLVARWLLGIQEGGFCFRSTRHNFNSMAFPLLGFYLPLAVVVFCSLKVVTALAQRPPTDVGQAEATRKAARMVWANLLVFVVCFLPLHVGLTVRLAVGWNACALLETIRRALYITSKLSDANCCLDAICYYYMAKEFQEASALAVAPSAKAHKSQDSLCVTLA", "assay": "inhibition of zaprinast-stimulated GPR35 beta-arrestin translocation – imaging, U2OS, beta-arrestin-GFP, zaprinast agonist, primary screen (AID 2058)", "settings": "zaprinast antagonism, at 10 µM, stronger effect = higher value"}
{"smiles": "CCOC(=O)/C=C(C)\\C=C\\c1c[nH]c2ccccc12", "inhibition": "-3.8%"}
{"smiles": "CC(C)c1cc(=O)oc2c3c4c(cc12)CCCN4CCC3", "inhibition": "-1.4%"}
{"smiles": "CC(=O)c1ccc(NC(=O)CCCN2C(=O)/C(=C/C(C)=C/c3ccccc3)SC2=S)cc1", "inhibition": "19.4%"}
{"smiles": "C=CCn1cc(/C=C/c2cc[n+](C)cc2)c2ccccc21", "inhibition": "17.1%"}
{"smiles": "CC(=O)N1CCc2cc(S(=O)(=O)CCC(=O)N3CCN(c4ccccc4F)CC3)ccc21", "inhibition": "6.2%"}
{"smiles": "CC(C)(C)c1ccc2c(c1)C(=O)c1ccccc1C2=O", "inhibition": "-1.9%"}
{"smiles": "CCN(C(=O)C(C)OC(=O)C1C(C(=O)OC)=C(C)NC(C)=C1C(=O)OC)c1ccccc1", "note": "(centres undefined)", "inhibition": "-20.3%"}
{"smiles": "CC[n+]1ccccc1/C=C/c1ccc(N(C)C)cc1", "inhibition": "-10.4%"}
{"smiles": "CCCCn1c(=N)n(CC(=O)c2ccc(OC)cc2)c2ccccc21", "inhibition": "-0.5%"}
{"smiles": "CC(=O)c1ccc(N2CCN(c3ncc(C(F)(F)F)cc3Cl)CC2)cc1", "inhibition": "-3.2%"}
{"smiles": "Cc1cc(-c2nn(-c3ccccc3F)cc2CN(C)CC(O)CO)c(C)s1", "note": "(centres undefined)", "inhibition": "103% (active)"}
{"smiles": "O=C(Nc1ccc(C2=NCCN2)cc1)c1ccc(C(=O)Nc2ccc(C3=NCCN3)cc2)c([N+](=O)[O-])c1", "inhibition": "-3.6%"}
{"smiles": "COc1cccc(NC(=O)NNC(=O)CCc2ccc(O)c(O)c2)c1", "inhibition": "11.4%"}
{"smiles": "O=C(Nc1ccc(Cl)cn1)c1ccc(Oc2ccccc2)cc1", "inhibition": "0.8%"}
{"smiles": "COc1cc(/C=N/NC(=O)CC2(C)OCCCO2)ccc1OCc1ccccc1", "inhibition": "-7.2%"}
{"smiles": "COCc1cc(/C=N\\NC(=O)Cc2ccc(Cl)cc2)ccc1OC", "inhibition": "1.9%"}
{"smiles": "COc1cccc(C(=O)NC(=S)Nc2ccccc2N2CCCCC2)c1", "inhibition": "9.4%"}
{"smiles": "CC(=O)Nc1ccc(-c2nnc(SCc3ccccc3C#N)n2C)cc1", "inhibition": "-3.6%"}
{"smiles": "CCOc1ccc(/C=C2/SC(=O)NC2=S)cc1", "inhibition": "5.9%"}
{"smiles": "N=c1c2c3c(sc2ncn1N)CCC3", "inhibition": "4.1%"}
{"smiles": "Oc1ccc(-c2sc(Nc3ccccc3)n[n+]2-c2ccc(F)cc2)cc1", "inhibition": "10.2%"}
{"smiles": "COc1ccc(NC(=O)/C(Cl)=C(/Cl)S(=O)Cc2ccccc2Cl)cn1", "note": "(centres undefined)", "inhibition": "115% (active)"}
{"smiles": "Cc1cccc(Cc2cnc(N3C(=N)SC(C)C3=O)s2)c1", "note": "(centres undefined)", "inhibition": "-5.2%"}
{"smiles": "Cn1c(=O)[nH]c(=O)c2c1nc(Sc1nc3ccccc3s1)n2Cc1ccccc1", "inhibition": "13.4%"}
{"smiles": "Cc1ccc(F)cc1NC(=O)CSc1nc(Nc2ccccc2)nc(N2CCOCC2)n1", "inhibition": "17.7%"}
{"smiles": "CC(C(=O)NCc1ccco1)n1nc(-c2ccccc2)c2cc(Cl)ccc21", "note": "(centres undefined)", "inhibition": "7.1%"}
{"smiles": "CC(C)(C)NC(=O)CN(C(=O)C(=O)Nc1ccc2c(c1)OCCO2)C1CCCC1", "inhibition": "15.5%"}
{"smiles": "FC(F)(F)c1ccccc1N/N=C/c1cccnc1", "inhibition": "-3.9%"}
{"smiles": "Cn1c(SCc2ccc(Br)cc2)nc2c(c1=O)SCC2", "inhibition": "-9.1%"}
{"smiles": "C=CCC(O)(CC=C)CNC(=O)C1CCC(=O)N(CCCc2ccccc2)C1", "note": "(centres undefined)", "inhibition": "1.6%"}
{"smiles": "CC(=O)N(Cc1cc2c(C)cc(C)cc2[nH]c1=O)C1CCCCC1", "inhibition": "1.4%"}
{"smiles": "Nc1nonc1-n1nnc(C(=O)N/N=C/c2ccc(OCc3ccc(F)cc3)cc2)c1COc1ccccc1", "inhibition": "5.9%"}
{"smiles": "O=C(COc1ccc(S(=O)(=O)N2CCCC2)cc1Cl)N1CCN(c2ccccc2)CC1", "inhibition": "-0.4%"}
{"smiles": "O=S(=O)(Nc1ccc(N=Nc2ccc(O)c3ccccc23)cc1)c1ccccc1", "inhibition": "70.3% (active)"}
{"smiles": "NS(=O)(=O)c1cccc(C(=O)NC2CCSc3ccccc32)c1", "note": "(centres undefined)", "inhibition": "-7.4%"}
{"smiles": "COc1ccc(CC(=O)OCC(=O)NC(=O)NC2CCCCC2)cc1", "inhibition": "6.4%"}
{"smiles": "O=C(CCN1C(=O)/C(=C/c2ccc3c(c2)OCO3)SC1=S)Nc1ccc(C(=O)O)cc1", "inhibition": "0.4%"}
{"smiles": "O=S(=O)(Nc1nc2ccccc2s1)c1cc(F)ccc1F", "inhibition": "-10.3%"}
{"smiles": "N#CC1=C(N)C(C#N)(C#N)[C@H](c2ccoc2)[C@H]2CN(Cc3ccccc3)CC=C12", "inhibition": "9.6%"}
{"smiles": "CCC1CCCCN1S(=O)(=O)c1ccc(NC(=O)c2ccncc2)cc1", "note": "(centres undefined)", "inhibition": "-21.5%"}
{"smiles": "O=C(CN1C(=O)S/C(=C\\c2ccc(C(=O)O)cc2)C1=O)Nc1ccccc1", "inhibition": "-1.7%"}
{"smiles": "O=C(NC(c1ccccc1)c1ccccc1)c1ccc(CO)cc1", "inhibition": "7%"}
{"smiles": "C[C@H](NC(=O)c1nc[nH]c1C(=O)N[C@H](C)c1ccccc1)C(=O)OC(C)(C)C", "inhibition": "5.8%"}
{"smiles": "O=C(O)c1ccc(-c2sc(Nc3ccccc3)n[n+]2-c2ccc(F)cc2)cc1", "inhibition": "0.5%"}
{"smiles": "CC(=O)Nc1sc(/C(C#N)=C\\c2cccc(Cl)c2)nc1-c1ccc(C)cc1", "inhibition": "18.1%"}
{"smiles": "O=C(CCN1C(=O)c2ccncc2C1=O)Nc1ccc(F)cc1", "inhibition": "3.7%"}
{"smiles": "Cc1[nH][nH]c(=O)c1N=Nc1ccc(Cl)cc1", "inhibition": "-3.2%"}
{"smiles": "CCOC(=O)C1=C(O)c2ccccc2C(=O)/C1=C\\c1ccc(CC)cc1", "inhibition": "31.1%"}
{"smiles": "Cc1ccc(/C=C(\\C#N)C(=O)NC(C)c2ccccc2)o1", "note": "(centres undefined)", "inhibition": "-5.7%"}
{"smiles": "O=C(Nc1ccnn1C1CCN(Cc2ccc(OC(F)F)cc2)CC1)C1CCCC1", "inhibition": "9.2%"}
{"smiles": "Cc1oc(-c2ccccc2F)nc1CN1CCC(C(=O)NC2CC2)CC1", "inhibition": "-1.6%"}
{"smiles": "COc1ccccc1N1CCN(CCCn2c(=S)[nH]c3ccccc3c2=O)CC1", "inhibition": "-1.1%"}
{"smiles": "COc1ccccc1N1CCN(S(=O)(=O)c2ccc(Cl)s2)CC1", "inhibition": "-2.5%"}
{"smiles": "CC(C)N(CCc1ccncc1)C(=S)Nc1ccc(F)c(Cl)c1", "inhibition": "4.6%"}
{"smiles": "N#Cc1c(Cl)nc(SCc2ccccc2)nc1-c1ccccc1", "inhibition": "10.7%"}
{"smiles": "CC(=O)NS(=O)(=O)c1ccc(NC(=O)/C=C/c2cn(-c3ccccc3)nc2-c2ccccc2)cc1", "inhibition": "-3%"}
{"smiles": "O=C(CCN1C(=O)/C(=C/c2ccc3c(c2)OCO3)SC1=S)Nc1cccc(C(=O)O)c1", "inhibition": "-7.5%"}
{"smiles": "O=C(/C=C/c1c[nH]c2ccccc12)c1ccccc1", "inhibition": "-6.3%"}
{"smiles": "COc1ccc2c(c1)NC(c1ccc(N(C)C)cc1)c1cccn1-2", "note": "(centres undefined)", "inhibition": "83.6% (active)"}
